# Screens deposited in PubChem by SRMLSC.
# Most compounds without a hit are left out; they make up all but 6.8% or so of the library.
# Fluor 339 460 = intrinsic fluorescence of library compounds, ex339/em460 – biochemical, MLSMR library, data from DPM-DC assay, artefact control, profiling panel; compound autofluorescence, ex339/em460 nm, NADH buffer; active compounds read high; 1 = no-compound wells, NADH background; fluorescence fold increase at 10 µM; hit rate 5.5% among 65,000; AID 709;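 active = at 10 µM, mean starting fluorescence two-fold or more over control wells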;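 also: signal is the first read of a kinetic run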
# MK inhibit = S. pneumoniae mevalonate kinase inhibition. purified MK, PK/LDH-coupled NADH absorbance 340 nm. inhibition, % at 10 µM. hit rate 0.48% among 65,000;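 active = ranked among the strongest by inhibition in the single 10 µM screen, a fixed top-ranked set picked for dose follow-up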
# Abs 340nm = compounds absorbing at 340 nm | compound absorbance at 340 nm, fold over control | fold change at 10 µM | 65,000 tested, under 10 active;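 active = at 10 µM dose, initial 340 nm absorbance at least 2 fold that of control wells; inactive = change under 2 fold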;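 also: initial absorbance extrapolated from kinetic A340 decline of NADH oxidation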
# DPM-DC inhibit = inhibitors of Streptococcus pneumoniae diphosphomevalonate decarboxylase | purified DPM-DC, PK/LDH coupled NADH fluorescence | hit rate 0.49% among 65,000 | AID 556 | calls only at 10 µM;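 active = the 320 compounds with the highest percent inhibition in the single-dose primary screen, excluding strongly autofluorescent ones, cut at about 32% in these data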;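 also: kinetic rate of NADH fluorescence loss reporting ADP formed by the decarboxylase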
# NADH enzymes = inhibitors of enzymes used to reach an NAD/NADH endpoint. AID 774. hit rate 0.02% among 65,000. IC50, µM (titrated, usually from 10 µM). coupled PK/LDH NADH assays, four targets;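 active = single-dose screening hits from any of four coupled enzyme assays that gave an IC50 when retested across doses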;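 also: the DPM-DC format reads NADH fluorescence rather than 340 nm absorbance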
# PMK inhibit = S. pneumoniae PMK inhibition; hit rate 0.49% among 65,000; inhibition, % at 10 µM; purified PMK, PK/LDH-coupled NADH absorbance 340 nm; AID 539;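 active = top-ranked compounds by inhibition in the single 10 µM screen, taking a fixed number of the strongest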
# A number is an active result; i = inactive; nt = not tested or not shown; + = active, no number.
SMILES,Fluor 339 460,MK inhibit,Abs 340nm,DPM-DC inhibit,NADH enzymes,PMK inhibit
Cc1ccc(-c2nc(C#N)c(NCc3cccc4c3OCO4)o2)cc1,2.64,i,i,i,i,i
O=C(c1ccc(CS(=O)(=O)c2cccc(C(F)(F)F)c2)o1)N1CCN(c2ccccn2)CC1,i,i,i,i,i,i
Cc1ccc(S(=O)(=O)N2CCOCC2)cc1C(=O)NCc1cn2ccsc2n1,i,i,i,i,i,i
CC(NC(=O)C(NC(=O)C1CCCN1C(=O)OC(C)(C)C)C(C)C)C(N)=O (centres undefined),i,i,i,i,i,i
N#Cc1nc(-c2ccc(OCc3ccccc3)cc2)oc1NCc1cccnc1,i,i,i,i,i,i
CC(=O)c1ccc(NC(=O)CSc2nnc(Cn3c(=O)sc4ccccc43)n2C)cc1,i,i,i,i,i,i
CCN1CCCC1CNC(=O)c1cc(NC(C)=O)c(N(C)C)cc1OC (centres undefined),i,i,i,i,i,i
COc1ccc2c(c1)CCc1c(C(=O)N3CCCCCC3)noc1-2,i,i,i,i,i,i
Cc1cccn2c(=O)c3cc(C(=O)NCCCN4CCOCC4)n(C)c3nc12,2.1,i,i,nt,i,i
COC(=O)c1[nH]c2ccc(Cl)cc2c1NC(=O)CCN1CCN(C2CCCCC2)CC1,i,i,i,i,i,i
Cc1ccc(CN2C(=O)CCC2C(=O)NCCN(CC(C)C)CC(C)C)cc1 (centres undefined),i,i,i,i,i,i
COc1ccc2[nH]cc(C(=O)CN3CCCC(C)C3)c2c1 (centres undefined),i,i,i,i,i,25
OCc1nc2ccccc2n1C/C=C/c1ccccc1,i,i,i,i,i,i
COCC(=O)NCCNc1nc2ccc(C)cc2cc1C,3.5,i,i,nt,i,i
N=c1c(S(=O)(=O)c2ccc(Cl)cc2)cc2c(=O)n3ccccc3nc2n1CCN1CCOCC1,5,nt,i,nt,i,i
C[C@@H]1C[C@H]2[C@@H]3CCC4=CC(=O)C=C[C@]4(C)[C@@]3(F)[C@@H](O)C[C@]2(C)[C@H]1C(=O)CO,i,i,i,i,i,i
Cc1ccc(-c2nnn(CC(=O)N(CC(=O)NCC3CCCO3)c3ccc(F)c(Cl)c3)n2)o1 (centres undefined),i,i,i,i,i,44.0
O=C(O)c1ccc(COc2c(F)c(F)c(F)c(F)c2F)o1,i,i,i,i,i,i
CCCCn1c(SCC(=O)c2ccc(OC)cc2OC)nc2cc(S(N)(=O)=O)ccc21,2.5,i,i,i,i,i
CCC(=O)Nc1c(C)cc(C)cc1Cl,i,i,i,i,i,i
O=c1nc(-c2ccccc2)cc(-c2ccccc2)[nH]1,2.18,i,i,nt,i,i
O=C(CCN1CCc2ccccc2CC1)c1ccc2c(c1)OCCO2,i,i,i,i,i,i
CCOC(=O)c1cc2c(=O)n3ccccc3nc2n(Cc2ccco2)c1=NC(=O)c1cccnc1,2.25,i,i,nt,i,i
O=c1oc2cc(O)ccc2c2oc3cc(O)ccc3c12,2.4,i,i,nt,i,i
COc1cccc(NC(=O)CCN2CCN(C)CC2)c1,i,i,i,i,i,i
SMILES,Fluor 339 460,MK inhibit,Abs 340nm,DPM-DC inhibit,NADH enzymes,PMK inhibit
O=C(C1CCN(S(=O)(=O)N2CCC3(CC2)OCCO3)CC1)N1CCc2ccccc2C1,i,i,i,i,i,i
Cc1nnc(Oc2ccccc2F)c2ccccc12,i,i,i,i,i,i
CCOC(=O)c1cc(-c2ccncc2)nc2c1c(C)nn2C,5.1,i,i,nt,i,i
c1ccc(Cn2c(SCc3cn4cccnc4n3)nnc2-c2ccco2)cc1,2.2,i,i,i,i,i
CCOc1nc(-c2ccccc2)ccc1-c1noc(-c2ccncc2)n1,3.28,i,i,nt,i,i
O=C(CSc1ncnc2c1cnn2-c1ccccc1)Nc1ccc2c(c1)OCO2,i,i,i,+,i,i
N#CCCn1c(-c2nonc2NC(=O)c2ccccc2Cl)nc2ccccc21,i,i,i,i,i,i
Cc1cc(NC(=O)CN2CCN(c3ccccc3O)CC2)no1,i,i,i,i,i,i
COC(=O)CSc1nc(C)c(C(C)=O)cc1C#N,i,i,i,i,i,i
c1coc(CNc2ncnc3sc4c(c23)CCCCC4)c1,i,i,i,i,i,i
COCCNC(=O)c1cnn2c(C(F)(F)F)cc(-c3ccc4c(c3)OCO4)nc12,2.5,i,i,+,i,i
Cc1cccc2cc(CN(Cc3ccco3)S(=O)(=O)c3ccc4c(c3)OCCO4)c(=O)[nH]c12,i,i,i,+,i,i
COc1ccc(-c2cc(C(F)(F)F)n3nc(C(=O)NCc4ccco4)cc3n2)cc1,2.2,i,i,nt,i,i
Cn1c(=O)c2c(nc(SCc3ccccn3)n2C)n(C)c1=O,i,i,i,i,i,i
O=C(O)c1cc(-c2ccco2)nc2ccccc12,3.69,i,i,nt,i,i
COc1ccc(C(=O)NCc2cn3c(C)csc3n2)cc1OC,i,i,i,+,i,i
N#Cc1nc(-c2ccccc2F)oc1NCc1ccccc1,2.1,i,i,nt,i,i
O=C1CC(c2ccco2)CC2=C1C(c1ccccc1)n1nc(C(F)(F)F)nc1N2 (centres undefined),2.8,i,i,i,i,i
COCCn1cc(C(=O)N2CCC(C)CC2)c2c3ccccc3n(C)c2c1=O,4.8,i,i,nt,i,i
COc1ccc(C2C3=C(CC(C)(C)CC3=O)Nc3c2c(=O)[nH]c(=O)n3Cc2ccccc2)cc1 (centres undefined),i,i,i,i,i,i
O=C(O)c1cc2c(s1)-c1ccccc1OC2,2.2,i,i,nt,i,i
O=C1NC2(CCCCC2)Oc2ccccc21,i,i,i,i,i,i
CCCC(C(=O)NC1CCCC1)N(CC1CCCO1)C(=O)c1snc(C(N)=O)c1N (centres undefined),2.8,i,i,i,i,i
C=CCn1c(C(C)NC(=O)CCC)nc2ccccc21 (centres undefined),i,i,i,i,i,i
CS(=O)(=O)N(CC(=O)NCc1ccccn1)Cc1ccc(Cl)cc1,i,i,i,i,i,i
CC1=CC=CC2=NC(=O)CC(C)(C(=O)N(CC(=O)NC(C)C)C3CCCC3)N12 (centres undefined),3,i,i,nt,i,i
CCOC(=O)c1cc(-c2ccc3c(c2)OCO3)nc2onc(C)c12,3.28,i,i,nt,i,i
CN1CC=C2C(C#N)=C(N)C(C#N)(C#N)C(c3cccc(Cl)c3Cl)C2C1 (centres undefined),i,i,i,i,i,i
CC(C)(C)C1CCc2[nH]c3ccccc3c(=O)c2C1 (centres undefined),i,i,i,i,i,i
O=C(O)CCn1c(-c2ccccc2)cc2c1CCCC2=O,i,i,i,i,i,i
